About 710 (39%) of roughly 1,800 compounds were called active. Inconclusive results (about 28%) are left out.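 How the source made its calls: active means luciferase signal rise whose fitted curve crosses a set activity limit at or below the top valid tested dose; inconclusive means flat fit with 30 to 70% rise, or poor fit; inactive means signal falling, flat within 30%, or crossing above top dose.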 These entries were drawn from the full list. Measured potencies and affinities stand elsewhere.

This assay in a line: reporter signal increase, D54 LucT cells – cell-based, luminescence, cherry pick, counter-screen for N-linked glycosylation inhibitor project, dose response (AID 624404).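 Further: 0% = median neutral control signal and 100% = twice that signal.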 The following applies: D54 LucT luciferase reporter counterscreen, 24 h; series mostly up to 19.5 µM; activity increase (luciferase signal): at the top concentration.
In the case of `N#CCC(CNc1ncc(C(F)(F)F)cc1Cl)OC(=O)c1ccc(Cl)cc1Cl` (stereo not given), the “activity increase (luciferase signal)” value is 13.4% (inactive).

With `C/C(=N/NC(=O)c1cccs1)c1ccc(NC(=O)COc2ccc(Cl)cc2Cl)cc1`, the “activity increase (luciferase signal)” value is 13.5% (inactive).

On to `CCOc1ccc(Br)cc1C1=NN(C(C)=O)C(c2ccc([N+](=O)[O-])s2)O1` (stereo not given), for which the “activity increase (luciferase signal)” value is 30% (inactive).

For `CN(C)S(=O)(=O)c1ccc(N2CCCC2)c(C(=O)Nc2cccc(F)c2)c1`, the “activity increase (luciferase signal)” value was 17.2% (inactive).

For the compound `CN(C)S(=O)(=O)c1ccc(N2CCCC2)c(C(=O)Nc2ccccc2)c1`, the “activity increase (luciferase signal)” value is 4.45% (inactive).

For `COc1ccc(S(=O)(=O)Nc2cc3c(cc2C(C)=O)OCO3)cc1`, the “activity increase (luciferase signal)” value was 40.6% (inactive).

For `O=C(Nc1cccc(F)c1)c1cc(S(=O)(=O)N2CCOCC2)ccc1N1CCCC1`, the “activity increase (luciferase signal)” value is 5.41% (inactive).

`CC1=C(n2ccnc2)CCC1=O`: the “activity increase (luciferase signal)” value was 20.5% (inactive).

For `O=C1CC(c2ccccc2F)c2cc3c(cc2N1)CCC3` (stereo not given), the “activity increase (luciferase signal)” value is 32.1% (inactive).

In the case of `CC(C)(C)c1nnc2sc(SCC(=O)c3ccc4c(c3)OCCO4)nn2c1=O`, the “activity increase (luciferase signal)” value is -0.962% (inactive).

On to `CN(C)CCc1cc2c(c3c1ccc1ccccc13)OCO2`, for which the “activity increase (luciferase signal)” value is -9.59% (inactive).

For the compound `COc1ccccc1C1CC(=O)Nc2cc3c(cc21)OCCO3` (stereo not given), the “activity increase (luciferase signal)” value is 7.01% (inactive).

With `COC(=O)c1sc(N)c(C(=O)OC)c1COC(=O)c1c(C)noc1C`, the “activity increase (luciferase signal)” value was 41.7% (inactive).

Consider `Cc1[nH]c2ccc(C(=O)OC(C)C(=O)NCc3ccccc3)cc2c1C` (stereo not given), for which the “activity increase (luciferase signal)” value was 20.7% (inactive).

For `COc1cccc(-c2nc(N3CCN(C)CC3)c3ccccc3n2)c1O`, the “activity increase (luciferase signal)” value is 30.5% (inactive).

As to `O=C(CNc1cccc2ccccc12)N/N=C/C(Br)=C/c1ccccc1`, the “activity increase (luciferase signal)” value is 33.3% (inactive).

`O=C(N/N=C/C(Br)=C/c1ccccc1)c1cc(-c2ccco2)[nH]n1`: the “activity increase (luciferase signal)” value was 31.3% (inactive).

In the case of `Cc1nc2c3cc(F)ccc3n(Cc3ccc(F)cc3)c2s1`, the “activity increase (luciferase signal)” value is 23.6% (inactive).

As to `CCCn1nc(C(=O)N2CC(=O)Nc3ccccc32)c2ccccc2c1=O`, the “activity increase (luciferase signal)” value was 30.2% (inactive).

As to `CCOc1ccc2nc(NCCNC(=O)Nc3cccc(C)c3)c(C#N)cc2c1`, the “activity increase (luciferase signal)” value is 12.9% (inactive).

Take `COc1ccc2nc(SCC(=O)NC3CCCC3)c(C)cc2c1`: the “activity increase (luciferase signal)” value was 34.9% (inactive).

Consider `OCCNc1c2ccccc2nc2ccccc12`, for which the “activity increase (luciferase signal)” value is -24% (inactive).

For the compound `Cc1cc(/C=C2\Sc3ccccc3N2C)cc(C)[n+]1CC1CCCO1` (stereo not given), the “activity increase (luciferase signal)” value was -30.6% (inactive).

Take `CC(C)CC(NC(=O)c1ccc(Cl)cc1)C(=O)OCC(=O)c1ccc2c(c1)NC(=O)CO2` (stereo not given): the “activity increase (luciferase signal)” value was 19.6% (inactive).

On to `CC[C@H](C)[C@H](NC(=O)c1ccc(Cl)cc1)C(=O)OCC(=O)c1ccc2c(c1)NC(=O)CO2`, for which the “activity increase (luciferase signal)” value was -25.4% (inactive).

For the compound `COc1ccc(C(=O)C=Cc2ccc(OCc3ccccc3)c(OC)c2)cc1OC`, the “activity increase (luciferase signal)” value was 45.9% (inactive).

For the compound `O=C(/C=C/c1cccnc1)c1ccc(F)c(F)c1`, the “activity increase (luciferase signal)” value is 12.5% (inactive).

On to `C=CCn1cccc(/C=C/C(=O)c2ccc(C(C)(C)C)cc2)c1=S`, for which the “activity increase (luciferase signal)” value was -49.2% (inactive).

`CNc1ccc(Br)cc(C(=O)/C=C/c2ccc(Cl)cc2Cl)c1=O`: the “activity increase (luciferase signal)” value was 11.2% (inactive).

With `Cc1ccc(-c2nn(-c3ccccc3)cc2NC(=O)CCl)cc1`, the “activity increase (luciferase signal)” value is -50% (inactive).

On to `Cc1ccc(C(=O)CSc2nn3c(=O)c(C(C)(C)C)nnc3s2)cc1`, for which the “activity increase (luciferase signal)” value was 23.5% (inactive).

As to `CN(C)C(=O)c1cccc(-c2cnc3c(NC=O)cc(-c4ccccc4Cl)cn23)c1`, the “activity increase (luciferase signal)” value was 51.8% (inactive).

For the compound `COc1ccc(F)cc1-c1cc(NC(C)=O)c2ncc(-c3cc(OC)c(OC)c(OC)c3)n2c1`, the “activity increase (luciferase signal)” value is -10.8% (inactive).

`Nc1ccc(-c2cc(NC=O)c3ncc(-c4cccc(C(F)(F)F)c4)n3c2)cn1`: the “activity increase (luciferase signal)” value is 7.33% (inactive).

As for `COc1ccccc1-c1cc(NC=O)c2ncc(-c3cccc(C(C)=O)c3)n2c1`, the “activity increase (luciferase signal)” value is -15.7% (inactive).

On to `CCOc1cc(S(=O)(=O)NCc2ccc(OC)cc2)c(OCC)cc1-n1cnnn1`, for which the “activity increase (luciferase signal)” value is 29% (inactive).

For the compound `Oc1ccc(N=Nc2ccccc2)o1`, the “activity increase (luciferase signal)” value was 15.2% (inactive).

As to `O=C(Nc1cccc(C(F)(F)F)c1)c1sc(Cl)nc1C(F)(F)F`, the “activity increase (luciferase signal)” value was -21.3% (inactive).

On to `O=C(CNC(=O)N1CC(=O)Nc2ccccc21)NCCCc1ccccc1`, for which the “activity increase (luciferase signal)” value was 37.6% (inactive).

On to `CC(C)c1ccc(NC(=O)[C@@H](NC(=O)N2CC(=O)Nc3ccccc32)C(C)C)cc1`, for which the “activity increase (luciferase signal)” value was 49.1% (inactive).

Take `Cn1ncc2c(O/N=C(\N)c3ccc(C(F)(F)F)cc3)ncnc21`: the “activity increase (luciferase signal)” value is 9.8% (inactive).

In the case of `CC(/C=N/NC(=O)c1cc(-c2ccc(C)s2)[nH]n1)=C\c1ccccc1`, the “activity increase (luciferase signal)” value was 57% (inactive).

On to `CN(C)CCCN1C(=O)c2cccc3cccc(c23)C1=O`, for which the “activity increase (luciferase signal)” value was 66.1% (inactive).

Regarding `Cc1cc(NC(=O)COC(=O)c2ccc(S(=O)(=O)N3CCCc4ccccc43)cc2)no1`, the “activity increase (luciferase signal)” value is -2.94% [at 5 µM] (inactive).

As for `CCOc1ccccc1C1CC(=O)Nc2cc3c(cc21)OCCO3` (stereo not given), the “activity increase (luciferase signal)” value is -7.85% (inactive).

With `CCOC(=O)Cc1csc(/N=C/c2c(O)n(-c3ccc(C)c(C)c3)c(=O)c3ccccc23)n1`, the “activity increase (luciferase signal)” value is 48.7% (inactive).

For `Cc1cc(O)c(NC(=O)c2cc([N+](=O)[O-])ccc2Cl)cc1C`, the “activity increase (luciferase signal)” value was 5.97% (inactive).

Take `CC(=O)Nc1sc(C)c(C)c1C(=O)OCC(=O)Nc1cccc(C)c1`: the “activity increase (luciferase signal)” value was 35.9% (inactive).

As to `CC(=O)Nc1sc(C)c(C)c1C(=O)OCC(=O)N(CC(C)C)c1c(N)n(Cc2ccccc2)c(=O)[nH]c1=O`, the “activity increase (luciferase signal)” value is -15.8% (inactive).

For the compound `O=C1c2cccc3cccc(c23)C(=O)N1CC1CCN(CC(O)COCc2ccc3c(c2)OCO3)CC1` (stereo not given), the “activity increase (luciferase signal)” value is -18.8% (inactive).

`CN(C)c1ccc(C(C[N+](=O)[O-])c2c(N)n(C)c(=O)n(C)c2=O)c(F)c1C#N` (stereo not given): the “activity increase (luciferase signal)” value was -29.9% (inactive).

Regarding `Cc1ccc(-c2cnc(C3CC3)o2)cc1S(=O)(=O)Nc1ccccc1`, the “activity increase (luciferase signal)” value is 28.3% (inactive).

On to `CCNc1ccc(Br)cc(C(=O)/C=C/c2ccc(Cl)cc2)c1=O`, for which the “activity increase (luciferase signal)” value was -4.89% (inactive).

As for `COc1ccc(Oc2ccc(/C=C/C(=O)c3cccc(OC)c3)cc2[N+](=O)[O-])cc1`, the “activity increase (luciferase signal)” value is -28.9% (inactive).

`Cc1[nH]nc2c1C(c1cccc(O)c1)C1=C(CC(C)(C)CC1=O)N2` (stereo not given): the “activity increase (luciferase signal)” value was -7.35% (inactive).

With `Cc1cc(NC(=O)CSc2nc(-c3ccco3)cc(C(F)(F)F)n2)no1`, the “activity increase (luciferase signal)” value was 26.8% (inactive).

As to `O=C(NCCc1ccc(F)cc1)c1coc(=O)c(Br)c1`, the “activity increase (luciferase signal)” value was 14.3% (inactive).

With `COc1ccc(CCn2c(=N)c(C(=O)NCc3ccco3)cc3c(=O)n4ccccc4nc32)cc1OC`, the “activity increase (luciferase signal)” value is -3.36% (inactive).

Turning to `Cc1cccc2[nH]c3c(N4CCC5(CC4)OCCO5)ncnc3c12`, the “activity increase (luciferase signal)” value was 17% (inactive).

Consider `COc1ccc(CNC(=O)C2Cc3c(-c4ccc5c(c4)OCO5)ccnc3O2)cc1OC` (stereo not given), for which the “activity increase (luciferase signal)” value was 41.1% (inactive).

In the case of `COC(=O)c1cc(=O)n(Cc2ccc3c(c2)OCO3)c(=Nc2ccc(F)c(Cl)c2)s1`, the “activity increase (luciferase signal)” value is -55.3% (inactive).

Take `COc1cccc2nc3c(C(=O)NCCN(C)C)cccc3cc12`: the “activity increase (luciferase signal)” value was -3.74% (inactive).

Take `COc1ccc(-c2nc3c(C(=O)NCCN(C)C)cccc3c3ccccc23)cc1`: the “activity increase (luciferase signal)” value was 22.2% (inactive).

For `CCN(c1ccccc1)S(=O)(=O)c1ccc(C(=O)NC2CCN(Cc3ccccc3)CC2)cc1`, the “activity increase (luciferase signal)” value was -0.543% (inactive).

With `Nc1nc(=S)c2ncn(C3OC(CO)C(O)C3O)c2[nH]1` (stereo not given), the “activity increase (luciferase signal)” value was 23.6% (inactive).

For the origin of these results see PubChem BioAssay AID624404 (Broad Institute, 2012).
